Data published in article PMC8384837, “Expanding the binding specificity for RNA recognition by a PUF domain”.

Each sequence was assayed against PUM1 PUF domain R4-GNS (Homo sapiens, UniProt Q14671 828-1176, N971G;H972N;Q975S) (assay: yeast three-hybrid, YBZ-1, SC-Leu-His + 0.5 mM 3-AT, 4 days). Settings: tags: N-Gal4 AD-HA kept; label: inside an RPR1-promoter hybrid RNA with tandem MS2 sites; ssRNA.
Outline: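 Pumilio-1 PUF domain libraries, randomized (NNK) at the three base-contacting residues of each repeat, were co-expressed with matching RNA elements from a centromeric plasmid in strain YBZ-1 (LexA–MS2 coat fusion, HIS3 reporter). Transformants were plated on SC-Leu (input) and SC-Leu-His + 0.5 mM 3-AT (selection) for four days, and repeat regions were PCR-amplified and Illumina-sequenced. The interaction score is the log2 change in variant frequency from input to selection, with pseudocount 1 where absent.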

First: GGCUAGAACUAGUGGAUCCCCCGGCGCCCGGCGGCUCGAGCCCGGGUAAGUGUAAAUAGUCUGCAUGCCGCCGGGCGCCAUGCCUGCAGGUCGACUCUAGAAAACAUG
Second: GGCUAGAACUAGUGGAUCCCCCGGCGCCCGGCGGCUCGAGCCCGGGUAAGUGUACAUAGUCUGCAUGCCGCCGGGCGCCAUGCCUGCAGGUCGACUCUAGAAAACAUG
The binding signal of the first is higher: 2.34 log2 enrichment (interaction score) for the first, 2.01 log2 enrichment (interaction score) for the second.

With “GGCUAGAACUAGUGGAUCCCCCGGCGCCCGGCGGCUCGAGCCCGGGUAAGUGUAUAUAGUCUGCAUGCCGCCGGGCGCCAUGCCUGCAGGUCGACUCUAGAAAACAUG” the binding signal was 4.46 log2 enrichment (interaction score).
